Data taken from PubChem BioAssay AID602350 (Broad Institute, 2012).
Potency and affinity values are given separately.

What follows are compounds tested against Protein disulfide-isomerase (Homo sapiens) (UniProt P07237) (assay: PDI inhibitors, insulin aggregation turbidity, dose response, biochemical, absorbance, cherry-picked samples (AID 602350;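 note: 0% = neutral controls and -100% = rutin hydrate positive control wells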)). Conditions: recombinant PDI insulin aggregation, absorbance 650 nm, 90 min; series mostly up to 19.5 µM; activity change, negative = inhibition: at the top concentration;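 active = absorbance falls by 30% or more versus neutral controls, with a potency fitted within twice the top valid dose; inconclusive = no clear call, values can overlap the other calls; inactive = change opposite to expected direction, plus the rest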.
Sequence of Protein disulfide-isomerase (Homo sapiens) (P07237 whole entry, looked up): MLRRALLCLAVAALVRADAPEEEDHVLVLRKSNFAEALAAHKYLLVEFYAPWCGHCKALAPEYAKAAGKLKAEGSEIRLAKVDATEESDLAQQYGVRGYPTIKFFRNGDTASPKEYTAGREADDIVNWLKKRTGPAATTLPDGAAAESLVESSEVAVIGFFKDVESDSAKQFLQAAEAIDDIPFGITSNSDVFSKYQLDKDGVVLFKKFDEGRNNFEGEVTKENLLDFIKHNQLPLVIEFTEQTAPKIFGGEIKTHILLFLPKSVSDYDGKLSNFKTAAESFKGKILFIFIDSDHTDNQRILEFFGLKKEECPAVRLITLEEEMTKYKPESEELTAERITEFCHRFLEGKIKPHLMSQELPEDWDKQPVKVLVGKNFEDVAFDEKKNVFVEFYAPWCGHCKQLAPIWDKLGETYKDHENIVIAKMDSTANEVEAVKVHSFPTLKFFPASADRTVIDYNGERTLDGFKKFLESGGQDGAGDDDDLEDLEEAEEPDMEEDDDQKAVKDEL

Activity change, negative = inhibition, inactive:
COc1cc(C2C(C#N)=C(N)Oc3cc(O)ccc32)cc(OC)c1OC (centres undefined) -7.09%, O=C(CN(CCc1ccccc1)C(=O)CNS(=O)(=O)c1ccccc1)NCC1CCCO1 (centres undefined) 6.4%, Cc1ccc(N(Cc2ccccc2)C(=O)c2cccc(S(=O)(=O)N3CC(C)OC(C)C3)c2)cc1 (centres undefined) 12.2%, O=C(c1ccc(NS(=O)(=O)c2ccccc2)cc1)N1CCOCC1 12.3%, CCOC(=O)c1c(CN2CCOCC2)n(-c2ccccc2)c2cc(Br)c(OC)cc12 2.98%, O=C1/C(=C\c2ccc(O)cc2)CCC1CNc1ccc(Cl)cc1 (centres undefined) 11.1%, CC(OC(=O)c1cccc(S(=O)(=O)N(C)C)c1)C(=O)NCC(=O)Nc1ccc(F)c(F)c1F (centres undefined) 5.12%, C[C@@H](CN1C2=NC[C@H](Cc3ccc(O)cc3)N2C[C@H]1Cc1ccc(O)cc1)NC(=O)CCC1CCCCC1 -11.3%, CC1CC(C)CN(C(=O)COC(=O)c2ccc[nH]c2=O)C1 (centres undefined) 3.89%, O=C(NCc1cccs1)C1CC(c2ccc(F)cc2)=NO1 (centres undefined) -2.19%, COc1ccccc1NS(=O)(=O)c1cccc(C(=O)NCC2(N3CCCCC3)CCCCC2)c1 10.1%, N#Cc1ccccc1CSc1nnc(Cc2ccccc2)o1 -1.56%, O=C(NC(=S)Nc1cccc(NC(=O)c2ccccc2)c1)c1cccc([N+](=O)[O-])c1 0.228%, Cc1nc(C(=O)Nc2cccc(Cl)c2Cl)nn1-c1cc(OC(C)C)c(Cl)cc1Cl 15.7%, COc1ccc(/C=C2\Sc3ccc(C(=O)NCCCN4CCCC4)cc3N(C)C2=O)cc1OC 3.6%, CCOC(=O)C1(CCOc2ccccc2)CCN(Cc2ccccc2O)CC1 7.15%, CCC(=O)N1CCc2cc(S(=O)(=O)CCC(=O)NCc3ccco3)ccc21 0.455%, O=C(Nc1nc2ccccc2s1)c1cccc(S(=O)(=O)N2CCc3ccccc32)c1 -4.05%, O=C(N/N=C/c1ccc(O)cc1)NC12CC3CC(CC(C3)C1)C2 -7.74%, C[C@]12CC[C@@H]3c4ccc(O)cc4C(=O)C[C@H]3[C@@H]1CC[C@@H]2O -13.4%, CC(=O)NC1(c2nnnn2CCOC(=O)Nc2ccc(Cl)cc2)CCCCC1 14.4%, COc1c(Br)cc(C(N)=O)cc1OCc1ccccc1 23%, O=C(NCc1ccccc1CN1CCCC1)c1cc2ccccc2o1 -3.18%, O=C(Nc1oc2ccccc2c(=O)c1-c1ccc(Cl)cc1)c1ccco1 16.3%, CN(CCC(=O)Nc1ccc(Br)cc1)Cc1ccccc1 4%, Cc1cc(Cl)ccc1OCc1n[nH]c(=S)n1C1CCCCC1 12.3%, CC[C@]12c3[nH]c4cc(-c5ccco5)ccc4c3CCN1C(=O)[C@@H](CC(=O)NCCCOC)C[C@@H]2C(=O)N1CCN(C(=O)C2CC2)CC1 0.067% [at 2.1 µM], Cc1ccc(CN(c2ccc(C(=O)Nc3ccc4c(c3)OCO4)cc2)S(C)(=O)=O)cc1 8.91%, Cc1c(-n2cc(C(=O)c3cc(Br)ccc3O)cc(C#N)c2=O)c(=O)n(-c2ccccc2)n1C -4.17%, COc1ccc(/C(C)=N/NC(=O)CNC(=O)c2cccs2)cc1 30.1%, C[C@H](CO)N1C[C@H](C)[C@@H](CN(C)S(=O)(=O)c2ccc(F)cc2)Oc2ccc(NC(=O)Cc3ccccc3)cc2C1=O 4.3%, CC(O)(c1cccnc1)c1nc(-c2cc(F)cc(F)c2)cs1 (centres undefined) 13.6%, CCCCn1c(N)c(N(CC(C)C)C(=O)c2cc(-c3ccncc3)nc3ccccc23)c(=O)[nH]c1=O 3.08%, COc1ccc(CNC(=O)c2ccc(CS(=O)Cc3cccc(Cl)c3)o2)cc1 (centres undefined) 2.11%, O=C(NCc1ccccn1)Nc1cccc(Cl)c1 -3.69%, CCOC(=O)C1(CCOc2ccccc2)CCN(Cc2cccc(F)c2)CC1 -1.84%, CCN(CC)C(=O)CSc1nnc([C@H](Cc2c[nH]c3ccccc23)NC(=O)OC(C)(C)C)o1 -12.5%, Cc1cc2c3c(c1)C1(C(=O)N3C(C)(C)CC2C)C(C#N)=C(N)Oc2n[nH]c(C)c21 (centres undefined) -14.8%, CC(=O)N1CCC(C(=O)NCCOc2cccc(C)c2)CC1 9.17%
